Most compounds without a hit are left out; they make up all but 0.79% or so of the library.
AI-2 QS mod: modulates the Vibrio harveyi AI-2 quorum sensing system. Vibrio harveyi JMH597 AI-2 luminescence/OD600 ratio, 9 h; active compounds read low; strain lacks LuxN and CqsS sensors; 0 = neutral-control median. hit rate 0.4% among 300,000. activity change, % at 7.5 µM. AID 2094; in the data active means activity change below about -75%, passing the limit was not always enough;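 further: luminescence divided by OD600 gain over 9 h not by final OD600 alone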
Tat transport: blocks Tat-dependent protein export in E. coli; AID 488895; hit rate 0.036% among 340,000; inhibition, % at 10 µM; E. coli MC4100 TorA-mCherry Tat export, fluorescence;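 active means mean replicate inhibition at least 50% and at least half of replicates individually reaching 50%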;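 further: exported cargo escapes ClpAP degradation while cytoplasmic cargo is degraded and loses fluorescence; 0% = median of neutral control wells and 100% = median of NaSCN control wells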
phage Ecoli inh: E. coli growth loss with phage present; growth absorbance; inhibition, % at 11.9 µM; hit rate 0.26% among 360,000; in the data active means inhibition above about 11%
AddAB inh: less growth of phage-infected E. coli with AddAB. E. coli expressing H. pylori AddAB, absorbance growth. hit rate 0.29% among 330,000. inhibition, % at 11.9 µM; in the data active means inhibition above about 12%;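 further: 0% = vehicle wells of infected cells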
E coli growth-1: counter-screen for AddAB inhibitors: E. coli growth inhibition | inhibition, % at 11.9 µM | E. coli V3065 growth, OD600 absorbance, 18 h | hit rate 0.27% among 330,000;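 active means inhibition above the campaign's mean inhibition across all tested compounds plus 3 SD, cut at about 9.9% in these data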;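 further: uninfected addAB+ strain grown without phage in ampicillin broth; 0% = DMSO wells and 100% = ciprofloxacin 0.95 µg/ml wells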
E coli growth-2: blocks Escherichia coli growth | OD600, 23 h; active compounds read low | OD600 absorbance (concentration not given with the values) | hit rate 0.21% among 330,000;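 active means OD600 absorbance below the run mean of sample wells minus 3.6 SD, in any replicate, cut at about 0.56 in these data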
AddAB conf: confirmation screen: growth loss of phage-infected E. coli expressing H. pylori AddAB; shares compounds with AddAB inh; hit rate 64% among 880; E. coli V3065 expressing H. pylori AddAB, T4 phage, OD; T4 phage with gene 2 nonsense mutations; inhibition, % at 11.9 µM;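 active means mean inhibition above a set limit taken from the earlier primary screen, cut at about 13% in these data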;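 further: higher means less bacterial growth since AddAB block lets phage replicate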
RecBCD counter: counter-screen: growth loss of RecBCD+ E. coli with mutant T4 phage; shares compounds with AddAB inh; E. coli V66 + mutant T4 phage, OD growth; inhibition, % at 11.9 µM; hit rate 73% among 880; AID 488955;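 active means mean inhibition above the mean of solvent-only control wells plus 3 SD, cut at about 4% in these data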;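 further: optical density read after an 18 h incubation at 37 °C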
Bact viability: counter-screen for AddAB inhibitors: inhibitors of bacterial viability | shares compounds with AddAB inh | absorbance (AddAB counterscreen) | inhibition, % at 11.9 µM | hit rate 35% among 880 | AID 488956; in the data active means inhibition above about 25%
Active calls of the source: *; ? = inconclusive; . = not tested or not shown.

SMILES | AI-2 QS mod | Tat transport | phage Ecoli inh | AddAB inh | E coli growth-1 | E coli growth-2 | AddAB conf | RecBCD counter | Bact viability
Cc1[nH]n(-c2ccccc2)c(=O)c1C(=O)c1ccc(Cl)cc1 | 21 | -1 | 0 | 97* | 96* | 0.68 | 0 | -2 | -6
CC(C)CC(NC(=O)c1[nH]cnc1C(=O)NC(Cc1ccccc1)C(=O)OC(C)(C)C)C(=O)OC(C)(C)C (configuration not stated) | . | . | . | . | . | 0.71 | . | . | .
Cc1ccc(/C=C2/Sc3ccccc3N(CC(=O)NCC3CCCO3)C2=O)cc1 (configuration not stated) | 17 | 4 | . | 2 | -1 | 0.68 | . | . | .
O=C(Cc1cccs1)NCCn1ccc2ccccc21 | 17 | 7 | 3 | 99* | 95* | 0.77 | -1 | 2 | -1
NC(=O)C1=CC(c2ccc3c(c2)OCO3)CC(OCCCCO)O1 (configuration not stated) | . | . | . | . | . | 0.63 | . | . | .
CC(=O)Nc1cccc(NC(=O)CSc2ccc(-c3ccccn3)nn2)c1 | 20 | -5 | 10 | 5 | 4 | 0.64 | . | . | .
Fc1ccc(OCc2nc(-c3cccs3)no2)cc1 | -68 | 11 | 1 | 0 | 4 | 0.7 | . | . | .
Cc1noc(NS(=O)(=O)c2ccc(NC(=O)C(F)(F)F)cc2)c1C | 17 | -12 | 3 | 15* | 9 | 0.7 | -1 | 3 | 2
O=C(NCc1cccnc1)C1CCN(S(=O)(=O)c2cccnc2)CC1 | -3 | 7 | 0 | 4 | 0 | 0.77 | . | . | .
CC(NC(=O)c1nc[nH]c1C(=O)NCCCCCNC(=O)OC(C)(C)C)C(=O)OC(C)(C)C (configuration not stated) | . | . | . | . | . | 0.7 | . | . | .
S=C(NCc1ccco1)Nc1ccc(Br)cn1 | 18 | 8 | 4 | -2 | 0 | 0.73 | . | . | .
O=C(CSc1ncnc2nc[nH]c12)c1ccc(Cl)cc1 | 18 | 0 | 5 | 20* | 5 | 0.68 | 17* | 4 | -2
Cc1ccc(Cn2ncc(Cl)c(Cl)c2=O)cc1 | 12 | -1 | 3 | -1 | -4 | 0.63 | . | . | .
FC(F)(F)c1nnc(Nc2ccc(Cl)cc2)s1 | 20 | -6 | 7 | 6 | 5 | 0.52 | . | . | .
CCOC(=O)CN=C1CC(C)(C)CC2=C1Sc1ncnc(N(C)C)c1N2 | 9 | -4 | . | 20* | 43* | 0.71 | 1 | 1 | -1
NC(=O)NOCc1ccccc1 | 29 | 10 | 4 | 98* | 5 | 0.7 | -2 | 1 | -4
CCN1C(=O)C2C(c3ccc(C)cc3)N3C(=O)N(c4ccccc4)C(=O)[C@@]3(Cc3ccc(Cl)cc3)C2C1=O (some centres not stated) | . | . | . | . | . | 0.7 | . | . | .
CC(=O)N(/N=C/c1ccc([N+](=O)[O-])o1)c1nc2ccccc2c(=O)n1-c1ccccc1 | 12 | 6 | 6 | 15* | 11* | . | 29* | 3 | 13
Cc1ccc(NC(=O)OCc2cc(-c3ccccc3)on2)cc1 | -24 | 5 | 5 | -1 | -1 | 0.69 | . | . | .
CCCCOCC(O)CCc1n[nH]c(=S)n1-c1ccccc1 (configuration not stated) | 5 | 0 | 3 | 84* | 27* | 0.64 | 2 | 1 | -1
CCc1ccc(NC(=O)CSc2ccc(-c3ccccn3)nn2)cc1 | 12 | -13 | 10 | 13* | 15* | 0.64 | 9 | 9.3* | 8
CCCCOc1ccc(C=NNC(=O)c2nnn(-c3nonc3N)c2C)cc1 | . | . | . | . | . | 0.71 | . | . | .
O=C(CCN1CCCCC1)NN=Cc1ccc(Br)cc1 | . | . | . | . | . | 0.71 | . | . | .
CC(=O)Nc1ccc(C(=O)OCC(=O)Nc2c(F)cccc2F)cc1 | 4 | 2 | -1 | 90* | 74* | 0.72 | -1 | 0 | -4
O=C(COc1ccccc1)Nc1nnc(-c2ccc(F)cc2)o1 | ? | 2 | 0 | -1 | -11 | 0.6 | . | . | .
SMILES | AI-2 QS mod | Tat transport | phage Ecoli inh | AddAB inh | E coli growth-1 | E coli growth-2 | AddAB conf | RecBCD counter | Bact viability
O=C(NNC(=O)C1CCN(S(=O)(=O)c2ccc(Cl)cc2)CC1)c1ccc(Cl)cc1 | 14 | -7 | 3 | 1 | 2 | 0.74 | . | . | .
O=C(CN1CCCCCC1)NN=Cc1ccc(Cl)c(Cl)c1 | . | . | . | . | . | 0.7 | . | . | .
CCOC(=O)C1=C(C)NC2=C(C(=O)c3ccccc32)C1c1ccc([N+](=O)[O-])o1 (configuration not stated) | 44 | 1 | 6 | 26* | 12* | 0.63 | 32* | 2 | 15
O=c1c2ccccc2[nH]c2ccc(F)cc12 | 11 | -3 | 10 | 14* | 10* | 0.61 | 7 | 8.8* | 3
COc1ccc(C=NNC(=O)CCSc2nc3ccccc3s2)cc1 | . | . | . | . | . | 0.71 | . | . | .
O=c1[nH]c(=S)ccn1C1OC(CO)C(O)C1O (configuration not stated) | -91* | -4 | 5 | 12* | 5 | 0.76 | 1 | 3 | 1
CC[n+]1c(/C=C/c2ccc(OC)c(OC)c2)ccc2ccccc21 | 13 | -2 | -1 | 3 | 0 | 0.65 | . | . | .
COc1c(O)c(O)c2oc(-c3ccccc3)cc(=O)c2c1OC | 32 | 0 | 10 | 16* | 7 | 0.69 | 14* | 9.2* | 15
CCOC(=O)c1ccccc1NC(=O)CSc1ccc(-c2ccccn2)nn1 | 28 | 12 | 9 | 13* | 13* | 0.7 | 6 | 7.8* | 6
CSC(=S)N/N=C/c1ccc(N(C)C)cc1 | 17 | 5 | 3 | 16* | 7 | . | 53* | 7.4* | 30*
C(C#CCCCCCCCCC[n+]1ccccc1)#CCCCCCCCCC[n+]1ccccc1 | 21 | 82* | . | 101* | 102* | 0.064* | 100* | 100* | 101*
Cc1cc(C)c2c(NC(=O)CCl)nn(C)c2n1 | 8 | 0 | 0 | 93* | 65* | 0.71 | 2 | 0 | 0
Oc1c(Cl)cc(Cl)cc1Sc1cc(Cl)cc(Cl)c1O | ? | . | . | 15* | 16* | . | 10 | 15* | 12
COc1ncnc2sc(-c3ccccc3)cc12 | 27 | -1 | 0 | 1 | -2 | 0.69 | . | . | .
